Legend:
Format in all cases: functional
Plasmodium falciparum [1] = assay: GSK_TCMDC: Inhibition of Plasmodium falciparum 3D7 in whole red blood cells, using parasite LDH activity as an index of growth. Test compounds present at 2uM
Plasmodium falciparum [2] = assay: GSK_TCMDC: Inhibition of Plasmodium falciparum Dd2 in whole red blood cells, using parasite LDH activity as an index of growth. Test compounds present at 2uM
HepG2 = assay: GSK_TCMDC: Percent inhibition of human HepG2 cell line. Test compounds present at 10uM.

| SMILES | Inhibition (Plasmodium falciparum [1]) | Inhibition (Plasmodium falciparum [2]) | Inhibition (HepG2) |
| --- | --- | --- | --- |
| Cl.ON=C1CCc2cc(-c3[nH]c(-c4cccc(OCCNCc5ccc(F)cc5)c4)nc3-c3ccncc3)ccc21 | 89% | 69% | 76% |
| CCCNCc1c(O)ccc2c(CNCCC)c(O)ccc12.Cl | 100% | 9% | 24% |
| O=C(NCC1CCC(C(=O)NC2CCCc3ccccc32)CC1)c1ccc(O)c(-c2ccc(Cl)c(Cl)c2)c1 (stereo not drawn) | 93% | 86% | 0% |
| Cc1cc(NCC2CCN(CC3CCCCC3)C2)nc(Nc2ccc(Cl)cc2)n1 (stereo not drawn) | 100% | 74% | 2% |
| Cc1cccc2nc(-c3cccc(-c4cccc(NC(=O)c5cccnc5)c4)c3)[nH]c12 | 100% | 56% | 28% |
| COc1cc(C)ccc1S(=O)(=O)N1CCCCC(c2ccc(C(F)(F)F)cc2)=N1 | 92% | 89% | 16% |
| O=C(NCc1ccc(Cl)cc1)c1ccc(CN2CCCN(Cc3cccc(O)c3)CC2)cc1.O=C(O)C(F)(F)F | 82% | 12% | 25% |
| Cc1cccc2nc(-c3cccc(-c4ccc(NC(=O)Nc5ccc(Cl)c(Cl)c5)cc4)c3)[nH]c12 | 100% | 83% | 53% |
| Oc1cc2c(cc1CN1CCN(Cc3ccccc3F)CC1)CCC2 | 98% | 94% | 2% |
| COCCn1c(-c2nc(-c3ccc(F)cc3)cnc2N)nc2ccccc21 | 98% | 98% | 16% |
| Cc1ccc(CNC(=O)c2cc3c(=O)n4ccccc4nc3n(CCCN3CCOCC3)c2=N)cc1 | 92% | 5% | 21% |
